# ChEMBL document CHEMBL3988442, “University of Dundee, Small-Polar-MMV Screening Library” (2021)
# The whole screen tested about 69,000 compounds, of which about 950 (1.4%) showed an effect of 50% or more. What follows is part of a selection rich in strong results, with near analogues and random picks from the rest.
# Tested on: Mycobacterium tuberculosis
# Experiment: Cornell M. t heat shock assay; note: in the data most compounds retested in dose-response had high values
# Assay type: functional, organism-based
# Design: dose or concentration left out as unconfirmed
row,Compound,Percent Effect [%]
1,Cc1nnc(CN(C)C2CCN(Cc3nc4ccccc4n3C)C2)o1 (configuration not stated),28.12
2,CCCC1CN(CC(C)C)C(=O)c2cccnc2O1 (configuration not stated),-5.035
3,CS(=O)(=O)N1CCN(c2cc(N3CCCC3CO)ncn2)CC1 (configuration not stated),-0.07305
4,CCc1ncc(C(=O)N2CCCN(C3CCCC3)CC2)cn1,-5.155
5,O=c1[nH]c(-c2ccncc2)nc2c1CCN(S(=O)(=O)N1CCCC1)C2,-2.171
6,NC(=O)NC(=O)CCN1CCN(c2nccs2)CC1,101.5
7,Cc1[nH]c2ccc(C#N)cc2c1CCNc1ncnc2c1CCNCC2,7.503
8,CC(C)(C(=O)NCC(N)=O)c1ccccc1F,8.109
9,Cc1nc(N2CCCC2)nc2c1CCN(Cc1ccoc1)CC2.O=C(O)C(F)(F)F,64.12
10,CN1CCCCc2c1nc1c(c2N)CCC1.O=C(O)c1cc([N+](=O)[O-])ccc1Cl,-19.05
11,COCC1CN(CC2CC2)Cc2nn(CC3CC3)cc21.O=C(O)C(F)(F)F (configuration not stated),-19.88
12,CC(=O)Nc1cccc(CN2CCCC2C(=O)Nc2nccs2)c1 (configuration not stated),-15.37
13,CC(C)CCN1C[C@H]2C[C@H](C(=O)NCC(C)C)[C@@H](C1)O2.O=C(O)C(F)(F)F,22.63
14,CC(=O)c1ccc(NC(=O)NCc2cccc(N(C)C)n2)cc1C,63.04
15,CN(C)C(C(=O)N1CCC(N2CCSCC2)CC1)c1ccccc1F (configuration not stated),64.18
16,Cl.Clc1ccccc1CN1CCc2nc(C3CCCCN3)ncc2C1 (configuration not stated),12.35
17,CCCn1nc(C)c(-c2cncn2CCN(C)C2CCCC2)c1C.Cl,7.382
18,CNCc1cc(F)ccc1Oc1ccc(Cl)cc1,-7.892
19,c1ccc(-c2nnc(CNCC3CCCN3c3cccnn3)o2)cc1 (configuration not stated),-22.96

row,Compound,Percent Effect [%]
1,CCC(C)[C@H](N)c1nnc(SCC(=O)Nc2ccc(Br)cc2)o1.Cl (some centres not stated),-9.343
2,Nc1ncc(-c2ccc(NC(=O)[C@@H]3CCCCN3)cc2)cn1,-9.095
3,O=C(O)C(F)(F)F.O=C1COC2(CCN(S(=O)(=O)C3CC3)CC2)CN1c1cccnc1,-24.7
4,CN(C)C(=O)C1CCN(C2CCN(CC3CCC3)CC2)CC1.O=C(O)C(F)(F)F.O=C(O)C(F)(F)F,5.992
5,CCN(CC)C(=O)Cn1ccc2cc(NC(=O)NC3CC3)ccc21,61.18
6,CNC(=O)NC(=O)CN1CCN(CC2CC2)c2ccccc21,34.37
7,Cc1ncc2c(n1)C1(CCN(C(=O)C3CC3)CC1)OCC2.Cl,6.327
8,Clc1ccc2cccnc2c1CN1CCCCC1Cn1cncn1 (configuration not stated),36.55
9,Nc1cc(CCC2CN(Cc3ccc4cc[nH]c4c3)CCO2)ccn1 (configuration not stated),-29.21
10,O=S(=O)(NCCNc1ccc(-n2cccn2)nn1)c1ccccc1,101.1
11,CN(C)Cc1cc(C2CCN(C(=O)C3CCCNC3)CC2)nn1C.Cl (configuration not stated),-6.1
12,CNc1cc(C)nc(N2Cc3cnn(Cc4ccc(F)cc4)c3C2)n1,-20.76
13,O=C(NC1CC1)[C@@H]1C[C@@H]2CCN(Cc3ccoc3)C[C@@H]2O1.O=C(O)C(F)(F)F,49.9
14,Cc1cc(NCc2cccc(C#N)c2)ccc1C(N)=O,-8.044
15,CCN1CC(O)CN(C(=O)c2cccc(C(F)(F)F)c2)CC1=O (configuration not stated),31.6
16,Cl.Cl.O=C(N[C@@H]1CN[C@H]2CCCO[C@H]21)c1cccnc1,-32.33
17,COc1ccc(F)cc1C(=O)N1C[C@H]2C[C@H](OC)C[C@H]2C1,-3.804
18,Cc1nc(CN2CCC3(CCCO3)CC2)c2ccccn12,77.67
19,CC(=O)N1C[C@@H]2CC[C@H](C1)N(S(=O)(=O)c1ccc(F)cc1Cl)C2,10.85

row,Compound,Percent Effect [%]
1,CC(C)n1nccc1NC(=O)CN1CCc2sccc2C1,-0.741
2,c1ccc(-c2nc(CN3CCn4c(nnc4C4CC4)C3)cs2)cc1,10.73
3,CCOCC1CN(CC2CC2)Cc2nn(CC3CC3)cc21.O=C(O)C(F)(F)F (configuration not stated),0.05869
4,CCn1cncc1CN(Cc1ccc(OC)cc1OC)CC1CCCO1.O=C(O)CC(O)(CC(=O)O)C(=O)O (configuration not stated),-14.56
5,O=C(c1ccoc1)N1CC[C@H]2C[C@@H](c3nnc(C4CC4)o3)O[C@@H]2C1,19.79
6,Fc1cccc(CN2C[C@@H]3CN(Cc4ccccn4)C[C@@H]3C2)c1.O=C(O)C(F)(F)F.O=C(O)C(F)(F)F,35.12
7,CC(=O)CN1CC2(CCNCC2)COc2ccccc2S1(=O)=O.O=C(O)C(F)(F)F,-27.15
8,O=C(Nc1cccnc1)[C@H]1CO[C@H]2CCNC[C@H]2C1.O=C(O)C(F)(F)F.O=C(O)C(F)(F)F,-15.71
9,Cc1cc(Cc2ccccc2)cc(C2CCCNC2)n1 (configuration not stated),-1.453
10,COc1ccccc1N1CCN(C(=O)Cn2nccc2C)CC1(C)C,90.85
11,Cc1cnn(CC2CCCN2CC(=O)Nc2cc(C)no2)c1 (configuration not stated),35.93
12,Cc1cc(CN2C[C@H]3CC[C@@H]2CN(C2Cc4ccccc4C2)C3)on1,16.59
13,O=C(O)C(F)(F)F.O=C(O)C(F)(F)F.c1cnn(CCCO[C@@H]2CN(C3CCOCC3)[C@@H]3CCCO[C@@H]32)c1,-22.39
14,CC(C)CCOCCNC(=O)Nc1cc(C(F)(F)F)c[nH]c1=O,62.92
15,O=C(C[S+]([O-])Cc1cccc(Cl)c1)NC1CCCC1 (configuration not stated),-6.776
16,COCCN1CCC2(CC1)CC(OCC1CC1)c1ccc(C)cc12 (configuration not stated),53.27
17,O=C(O)C(F)(F)F.O=C(c1ccco1)N1CCO[C@@H]2CN(Cc3nccs3)CC[C@@H]2C1,4.898
18,COCC(=O)N1CCC2(CC1)C(=O)N(Cc1cccnc1)CCN2C.O=C(O)C(F)(F)F.O=C(O)C(F)(F)F,-22.77
19,C=C1C(C)(C)[C@H]2CC[C@]1(C(=O)N1CCC(n3cc(CO)nn3)CC1)C2,11.02
